# Assay results as given in PubChem BioAssay (NCATS).
# Inconclusive results are not listed. Active and inactive are the calls of the source. The call rests on the fitted dose curve; in most records, active means well fitted inhibition curve with a large enough effect; inconclusive means small, poorly fitted or top-dose-only effect; inactive means flat fitted curve, though single readings scatter.
# Biological target: Aldehyde dehydrogenase, mitochondrial (Homo sapiens) (UniProt P05091)
# Assay: qHTS for Inhibitors of the Aldehyde Dehydrogenase Family (ALDH2) Primary screen (AID 2061308);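 further: plate controls were vehicle for no effect and reference inhibitor for full effect; nearly all actives have a fitted effect of over 55% in size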
# Details: ALDH2 enzyme inhibition qHTS, 1536-well; series mostly up to 56 µM; activity change, negative = inhibition: at the top concentration
Compound,"activity change, negative = inhibition",Potency
Cc1ccccc1NC(=O)Nc1ccc(CC(=O)N(C)[C@@H](CC(C)C)C(=O)NCC[C@H](NC(=O)[C@@H]2CCCN2S(=O)(=O)c2cc(Cl)cc(Cl)c2)C(=O)O)cc1,-3.63% [at 28 µM] (inactive),
COc1ccc2c(OCc3nnc4ccc(-c5ccccc5)nn34)ccnc2c1,0.417% (inactive),
CC1=C2C(=O)C=C(CO)C2[C@H]2OC(=O)[C@H](C)[C@@H]2[C@@H](OC(=O)Cc2ccc(O)cc2)C1 (some centres undefined),-1.08% [at 28 µM] (inactive),
Cc1cc(N2CCOCC2)ccc1Nc1nc(NC2CCCCC2)c2[nH]cnc2n1,-10.4% (inactive),
COc1nc(C)cnc1NS(=O)(=O)c1cccnc1-c1ccc(-c2nnco2)cc1,1.37% (inactive),
COCCN1CCN(Cc2ccc(-c3n[nH]c4c3C(=O)c3c(NC(=O)NN5CCOCC5)cccc3-4)cc2)CC1,2.87% (inactive),
CC(=O)OC/C(=C/C(=O)O)CC[C@@H]1C(C=O)=CC[C@@H]2C(C)(C)CCC[C@@]12C,-3.24% (inactive),
CC1CC(C(O)C(C)(C)O)OC2CC3(C)C4(C)CCC5C(C)(C)C(=O)CCC5(C)C4CCC3(O)C12O (centres undefined),-1.99% [at 28 µM] (inactive),
Nc1ncnc2c1c(-c1cnc3[nH]ccc3c1)nn2C1CCCC1,-5.84% (inactive),
CS(=O)(=O)c1ccc([C@H](CC2CCCC2)C(=O)Nc2nccs2)cc1,-4.27% (inactive),
CC(=O)OC1CC2(C)C3=CCC4(C)C5C(O)C(O)C(C(C)C)C5(C)CCC4(C)C3CCC2C(C)(C)C1OC1OC(CO)C(O)C(O)C1O (centres undefined),1.77% [at 16.9 µM] (inactive),
COC(=O)Nc1nc2ccc(C(=O)c3ccc(F)cc3)cc2[nH]1,6.79% (inactive),
C/C1=C\C[C@H](O[C@@H]2O[C@H](CO)[C@@H](O)[C@H](O)[C@H]2O)/C(C)=C/[C@H]2OC(=O)[C@H](C)[C@@H]2CC1,-2.78% [at 28 µM] (inactive),
C=C1CC[C@@H](O)[C@]2(C)C[C@H]3OC(=O)C(=C)[C@H]3CC12 (some centres undefined),0.562% (inactive),
COc1cc(CCO)ccc1O[C@@H]1O[C@H](CO)[C@@H](O)[C@H](O)[C@H]1O,-1.91% (inactive),
COc1cc(O)cc2c1C(=O)OC(C)CCCCCCC2 (centres undefined),-0.664% (inactive),
Cc1cc(Nc2nc(N[C@@H](C)c3ncc(F)cn3)ncc2Cl)n[nH]1,,inactive

Compound,"activity change, negative = inhibition",Potency
Cc1ccc2nc(NC(=O)CSc3nc4c(c(=O)n3-c3ccccc3)SCC4)sc2c1,6.8% (inactive),
CN1CCc2nc(C(=O)N[C@@H]3C[C@@H](C(=O)N(C)C)CC[C@@H]3NC(=O)C(=O)Nc3ccc(Cl)cn3)sc2C1,2.43% (inactive),
COc1ccc2nc3n[nH]c(C)c3c(NCCOCCO)c2c1,-3.77% (inactive),
COC(=O)C[C@H]1C(C)(C)[C@H](OC(=O)C(C)C)[C@@]2(O)C(=O)[C@]1(C)C1CC[C@]3(C)C(CC(=O)O[C@H]3c3ccoc3)[C@]13O[C@@H]32 (some centres undefined),-3.78% [at 16.9 µM] (inactive),
CC1=C(CO)CC(C(C)C2CCC3C4CC=C5CC(OC6OC(COC7OC(CO)C(O)C(O)C7O)C(O)C(O)C6O)CC(O)C5(C)C4CCC23C)OC1=O (centres undefined),4.86% [at 16.9 µM] (inactive),
C=C1CC23CC(=O)C4C(CO)(CO)CCCC4(C)C2CCC1C3 (centres undefined),8.25% (inactive),
COc1ccccc1-c1ccc(-c2cn(C(=O)N3CCCCC3Cc3ccccc3)nn2)cc1 (centres undefined),0.953% (inactive),
CC(C)CNc1ccnc(NCc2csc(-c3ccccc3)n2)n1,10.6% (inactive),
C/C=C1\[C@H](O[C@@H]2O[C@H](CO)[C@@H](O)[C@H](O)[C@H]2O)OC=C(C(=O)OC)[C@H]1CC(=O)OC,2.6% [at 28 µM] (inactive),
NC(=O)c1cccc2cn(-c3ccc([C@@H]4CCCNC4)cc3)nc12,-4.08% (inactive),
COCCCOc1ccnc(CS(=O)c2nc3ccccc3[nH]2)c1C (centres undefined),-16.9% (inactive),
CCOC(=O)C1=C(C)NC2=C(C(=O)CC(C)(C)C2)C1c1ccc(-c2ccccc2)cc1 (centres undefined),-11.6% (inactive),
CC(C)[C@@H](c1ccc(C(F)(F)F)cc1CN(Cc1cc(C(F)(F)F)cc(C(F)(F)F)c1)c1nnn(C)n1)N1CCC(C(=O)O)CC1,3.78% (inactive),
C[C@@H]1CC[C@]2(C(=O)OC3OC(CO)C(O)C(O)C3O)CC[C@]3(C)C(=CCC4[C@@]5(C)CC[C@H](O)[C@](C)(C(=O)O)C5CC[C@]43C)C2[C@]1(C)O (some centres undefined),-0.332% [at 16.9 µM] (inactive),
COc1c2c(c(C)c3c1C(=O)OC3)O[C@@]1(C)CC(O)C(C(C)(C)O)[C@](C)(CCC(=O)O)[C@H]1C2 (some centres undefined),4.8% [at 28 µM] (inactive),
CC(C)CN(C[C@@H](O)[C@H](Cc1ccccc1)NC(=O)O[C@@H]1CO[C@H]2OCC[C@H]21)S(=O)(=O)c1ccc(N)cc1,3.84% (inactive),
C[C@@H]1C[C@@H]([C@@H](O)C(C)(C)O)O[C@H]2C[C@@]3(C)C(=C12)C[C@H](O)[C@H]1[C@@]2(C)CCC(=O)C(C)(C)C2CC[C@@]13C (some centres undefined),0.0811% [at 28 µM] (inactive),
